Data from PubChem BioAssay (EPA / NIEHS).
Inconclusive results are not listed. Active and inactive are the calls of the source. How the source made its calls, unless noted: active means hit-call score of the fitted dose curve at least 0.9, where 1 is the maximum; inactive means score below 0.9.

Experiments:
[1] = ATG_TCF_b_cat_CIS: Attagene CIS-FACTORIAL HepG2 Assay for human T-Cell-Factor with beta-catenin (TCF/b-cat) (AID 2282965); conditions: HepG2 TCF/beta-catenin cis-reporter transcription, actives raise or lower the signal
Outline: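 HepG2, transient MRTU transfection, cis-element-driven reporters (endogenous TFs). 24 h compound exposure. Readout: reporter mRNA by RT-PCR + 6-FAM primer extension, HpaI digest, capillary electrophoresis. Gain/loss fit vs DMSO baseline.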

[2] = ATG_TAL_CIS: Attagene CIS-FACTORIAL HepG2 Assay for human TAL Basal Promoter (AID 2282966); conditions: HepG2 Attagene cis-factorial TAL promoter reporter; actives raise or lower the signal;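 further: background control endpoint measuring basal TAL promoter reporter mRNA not a specific factor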
Outline: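 HepG2, transient MRTU transfection, 24 h compound exposure; RNA → oligo(dT) RT → PCR → 6-FAM primer extension → HpaI digest → CE fluorescence. Bidirectional curve fit vs DMSO. Background-control readout.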

[3] = ATG_TGFb_CIS: Attagene CIS-FACTORIAL HepG2 Assay for human Transforming Growth Factor (TGF) (AID 2282967); conditions: HepG2 Attagene CIS TGFb reporter, mRNA transcription; actives raise or lower the signal
Outline: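 Cells were dosed for 24 hours, after which total RNA was reverse-transcribed and reporter sequences amplified, labeled and sized by capillary electrophoresis. Activity was fitted in both directions against DMSO.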

[4] = ATG_VDRE_CIS: Attagene CIS-FACTORIAL HepG2 Assay for human Vitamin D Receptor Element (VDRE) (AID 2282968); conditions: HepG2 VDRE cis-reporter transcription, actives raise or lower the signal
Outline: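 Transient MRTU transfection of HepG2, 24 h compound exposure. Readout: reporter transcripts via RT-PCR and capillary electrophoresis, fluorescence. Bidirectional fit vs DMSO.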

[5] = target: Nuclear receptor subfamily 1 group I member 3 (Homo sapiens) (UniProt Q14994); assay: ATG_CAR_TRANS: Attagene TRANS-FACTORIAL HepG2 Assay for human Constitutive Androstane Receptor (CAR) (AID 2282969; active means hit-call score of the fitted dose curve at least 0.9, where 1 is the maximum;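 further: activators raise reporter mRNA above DMSO so AC50 marks induction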); conditions: HepG2 Attagene TRANS-FACTORIAL CAR reporter
Sequence of Nuclear receptor subfamily 1 group I member 3 (Homo sapiens) (Q14994 whole entry, looked up, the tested form may be a part): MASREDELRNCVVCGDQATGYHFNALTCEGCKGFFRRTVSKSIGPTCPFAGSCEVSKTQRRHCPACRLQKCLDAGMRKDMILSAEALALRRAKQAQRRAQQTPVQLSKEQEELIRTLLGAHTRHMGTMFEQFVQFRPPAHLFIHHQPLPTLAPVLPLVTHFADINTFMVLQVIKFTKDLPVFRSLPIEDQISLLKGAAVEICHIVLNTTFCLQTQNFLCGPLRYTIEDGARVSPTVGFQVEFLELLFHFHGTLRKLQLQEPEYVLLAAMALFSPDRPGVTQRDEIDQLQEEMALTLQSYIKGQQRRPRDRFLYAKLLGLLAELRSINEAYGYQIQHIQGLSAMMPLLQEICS
Outline: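 Transiently transfected HepG2, multiplex TRANS reporters (CAR-Gal4 chimera driving GAL4-UAS reporter). 24 h dosing. Readout: reporter transcript by RT-PCR + capillary electrophoresis, fluorescence intensity; positive direction vs DMSO.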

[6] = target: Estrogen receptor (Homo sapiens) (UniProt P03372); assay: ATG_ERa_TRANS: Attagene TRANS-FACTORIAL HepG2 Assay for human Estrogen Receptor alpha (ERa) (AID 2282970; active means hit-call score of the fitted dose curve at least 0.9, where 1 is the maximum); conditions: HepG2 Attagene TRANS ERa GAL4 reporter, mRNA
Sequence of Estrogen receptor (Homo sapiens) (P03372 whole entry, looked up, the tested form may be a part): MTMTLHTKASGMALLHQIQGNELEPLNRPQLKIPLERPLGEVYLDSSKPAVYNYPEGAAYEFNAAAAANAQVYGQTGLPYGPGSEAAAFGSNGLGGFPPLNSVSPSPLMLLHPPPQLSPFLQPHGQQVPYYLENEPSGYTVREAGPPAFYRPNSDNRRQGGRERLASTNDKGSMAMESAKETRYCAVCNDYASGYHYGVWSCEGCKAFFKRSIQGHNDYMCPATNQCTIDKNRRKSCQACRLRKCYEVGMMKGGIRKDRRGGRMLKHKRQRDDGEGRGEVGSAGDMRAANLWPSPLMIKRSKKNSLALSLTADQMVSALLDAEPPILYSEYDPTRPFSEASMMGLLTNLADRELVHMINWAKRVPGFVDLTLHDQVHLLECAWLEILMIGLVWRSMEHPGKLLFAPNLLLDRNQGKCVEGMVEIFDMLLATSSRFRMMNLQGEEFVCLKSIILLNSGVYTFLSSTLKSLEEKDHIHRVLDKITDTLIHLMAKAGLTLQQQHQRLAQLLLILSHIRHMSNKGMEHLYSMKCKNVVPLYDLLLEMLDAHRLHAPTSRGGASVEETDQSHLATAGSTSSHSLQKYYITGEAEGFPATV
Outline: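 Reporter mRNA induction after 24 hours, detected by fluorescent RT-PCR and capillary electrophoresis, gives the read-out. Cells are HepG2 transiently transfected with GAL4-UAS reporter transcription units responding to chimeric NR-Gal4. Activity is taken as gain of signal over DMSO baseline.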

[7] = target: X-box-binding protein 1 (Homo sapiens) (UniProt P17861); assay: ATG_Xbp1_CIS: Attagene CIS-FACTORIAL HepG2 Assay for human X-box Binding Protein 1 (XBP1) (AID 2282972); conditions: HepG2 XBP1 cis-element reporter, Attagene multiplex; actives raise or lower the signal
Sequence of X-box-binding protein 1 (Homo sapiens) (P17861 whole entry, looked up): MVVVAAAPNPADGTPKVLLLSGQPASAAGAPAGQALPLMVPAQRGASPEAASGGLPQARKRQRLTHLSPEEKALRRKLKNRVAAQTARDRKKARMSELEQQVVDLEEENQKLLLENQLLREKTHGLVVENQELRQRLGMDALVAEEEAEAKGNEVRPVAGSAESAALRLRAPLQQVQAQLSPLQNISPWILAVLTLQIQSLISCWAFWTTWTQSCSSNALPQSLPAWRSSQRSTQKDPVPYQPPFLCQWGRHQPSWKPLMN
Outline: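 Human hepatoma HepG2, cis-element reporter system, 24 h treatment; mRNA quantified by RT-PCR/CE fluorescence; fit relative to DMSO.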

[8] = ATG_M_19_TRANS: Attagene TRANS-FACTORIAL HepG2 Assay for M19 Transcription Factor (Internal Marker) (AID 2282974; active means hit-call score of the fitted dose curve at least 0.9, where 1 is the maximum); conditions: HepG2 Attagene TRANS-FACTORIAL M19 internal marker reporter
Outline: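 Using RT-PCR and capillary electrophoresis, reporter mRNA from transiently transfected human HepG2 cells was quantified following 24 h exposure; activity was fitted in the positive direction against DMSO.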

[9] = target: Steroid hormone receptor ERR1 (Homo sapiens) (UniProt P11474); assay: ATG_ERRa_TRANS: Attagene TRANS-FACTORIAL HepG2 Assay for human Estrogen-Related Receptor alpha (ERRa) (AID 2282971; active means hit-call score of the fitted dose curve at least 0.9, where 1 is the maximum); conditions: HepG2 Attagene TRANS reporter, ERRa transactivation
Sequence of Steroid hormone receptor ERR1 (Homo sapiens) (P11474 whole entry, looked up, the tested form may be a part): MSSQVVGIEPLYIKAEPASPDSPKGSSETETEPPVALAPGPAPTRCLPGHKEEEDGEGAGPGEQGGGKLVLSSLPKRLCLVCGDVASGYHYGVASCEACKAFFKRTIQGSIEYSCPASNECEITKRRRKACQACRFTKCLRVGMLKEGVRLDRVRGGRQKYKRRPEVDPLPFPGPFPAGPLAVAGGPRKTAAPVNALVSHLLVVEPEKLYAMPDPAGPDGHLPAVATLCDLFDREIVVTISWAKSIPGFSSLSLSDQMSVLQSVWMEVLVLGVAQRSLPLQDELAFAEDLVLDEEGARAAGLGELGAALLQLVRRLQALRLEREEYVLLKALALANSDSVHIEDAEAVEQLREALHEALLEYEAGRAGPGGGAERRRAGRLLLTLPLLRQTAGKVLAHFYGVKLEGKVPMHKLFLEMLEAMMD
Outline: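 Transfected HepG2, 24 h dosing, ERRa-Gal4 chimera driving GAL4-UAS reporter. Readout: reporter mRNA via RT-PCR plus capillary electrophoresis (fluorescence). Positive direction vs DMSO control.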

[10] = target: Androgen receptor (Homo sapiens) (UniProt P10275); assay: ATG_AR_TRANS: Attagene TRANS-FACTORIAL HepG2 Assay for human Androgen Receptor (AR) (AID 2282973; active means hit-call score of the fitted dose curve at least 0.9, where 1 is the maximum); conditions: HepG2 Attagene TRANS-FACTORIAL AR reporter transcription
Sequence of Androgen receptor (Homo sapiens) (P10275 whole entry, looked up, the tested form may be a part): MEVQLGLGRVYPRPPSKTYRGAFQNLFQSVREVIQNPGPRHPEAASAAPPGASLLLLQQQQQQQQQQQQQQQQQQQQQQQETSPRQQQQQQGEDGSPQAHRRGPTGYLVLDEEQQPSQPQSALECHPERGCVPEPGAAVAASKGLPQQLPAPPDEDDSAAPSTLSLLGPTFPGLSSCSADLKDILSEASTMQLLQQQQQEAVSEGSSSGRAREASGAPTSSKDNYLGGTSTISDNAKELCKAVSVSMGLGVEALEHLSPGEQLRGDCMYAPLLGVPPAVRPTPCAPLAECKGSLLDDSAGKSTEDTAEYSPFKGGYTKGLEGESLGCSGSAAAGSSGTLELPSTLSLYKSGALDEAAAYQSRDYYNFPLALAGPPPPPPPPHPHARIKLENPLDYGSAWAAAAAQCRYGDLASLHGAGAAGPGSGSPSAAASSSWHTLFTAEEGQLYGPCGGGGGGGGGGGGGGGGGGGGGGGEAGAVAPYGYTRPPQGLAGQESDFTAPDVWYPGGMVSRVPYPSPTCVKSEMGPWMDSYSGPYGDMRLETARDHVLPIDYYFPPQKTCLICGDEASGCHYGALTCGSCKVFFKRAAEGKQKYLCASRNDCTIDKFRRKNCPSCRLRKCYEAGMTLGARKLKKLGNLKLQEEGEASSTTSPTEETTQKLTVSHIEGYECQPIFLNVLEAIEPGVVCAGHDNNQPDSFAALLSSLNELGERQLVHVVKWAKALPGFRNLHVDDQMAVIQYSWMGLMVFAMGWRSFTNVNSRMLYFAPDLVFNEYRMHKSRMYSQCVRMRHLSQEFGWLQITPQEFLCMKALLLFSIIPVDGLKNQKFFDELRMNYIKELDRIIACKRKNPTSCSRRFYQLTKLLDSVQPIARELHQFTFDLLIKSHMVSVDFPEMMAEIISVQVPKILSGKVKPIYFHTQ
Outline: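 Readout is reporter transcript abundance, quantified by fluorescent RT-PCR products separated on capillary electrophoresis. Human HepG2 liver cells carried transiently transfected NR-Gal4 chimera plus GAL4-UAS reporter constructs and were dosed for 24 h; activity scored upward versus DMSO.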

Measured: AC50

CNC(=O)Oc1ccc(N(C)C)c(C)c1
not listed: [9] | [10]
inactive: all other assays above

OCC(F)(F)OC(F)(F)C(F)(F)OC(F)(F)C(F)(F)OC(F)(F)CO
active: [1] 9.92 µM | [4] 18.6 µM | [6] 0.281 µM
not listed: [5]
inactive: all other assays above

CC(O)C#N (stereo unspecified)
not listed: [5] | [8] | [9]
inactive: all other assays above

CCOP(=O)(O)C(N)=O
not listed: [9] | [10]
inactive: all other assays above

C=CC(=O)OCC(CC)(COC(=O)C=C)COC(=O)C=C
active: [3] 49.4 µM | [4] 3.37 µM
not listed: [5] | [8]
inactive: all other assays above

N#Cc1ccc(O)cc1
not listed: [9] | [10]
inactive: all other assays above

O=[N+]([O-])c1cc(Cl)ccc1Cl
inactive: [1] | [2] | [3] | [4] | [6] | [7]

CCOc1ccc(C(C)(C)COCc2cccc(Oc3ccccc3)c2)cc1
active: [4] 5.77 µM
not listed: [9] | [10]
inactive: all other assays above

COCCOCCO
not listed: [6] | [8] | [10]
inactive: all other assays above

FC(F)(F)c1ccc(Cl)cc1
inactive: [1] | [2] | [3] | [4] | [5] | [7]

CC(C)(C)N(NC(=O)c1ccc(Cl)cc1)C(=O)c1ccccc1
inactive: [1] | [2] | [3] | [4] | [6] | [7]

O=P1(N(CCCl)CCCl)NCCCO1 (stereo unspecified)
active: [6] 17 µM
not listed: [5] | [8] | [10]
inactive: all other assays above

CCOP(=S)(Oc1ccc([N+](=O)[O-])cc1)c1ccccc1 (stereo unspecified)
inactive: [1] | [2] | [3] | [9] | [7]
active: [4] 6.46 µM | [6] 3.9 µM

CC(Cc1ccc(OCC(=O)O)cc1)NCC(O)c1csc(C(F)(F)F)n1 (stereo unspecified)
not listed: [6] | [9] | [10]
inactive: all other assays above

CCCCN(CCCC)SN(C)C(=O)Oc1cccc2c1OC(C)(C)C2
active: [6] 75.5 µM
not listed: [9] | [10]
inactive: all other assays above

O=C(O)C(F)(F)OC(F)(F)C(F)(F)OC(F)(F)C(=O)O
not listed: [5] | [8]
inactive: all other assays above

CC(C)CBr
not listed: [5] | [8] | [9]
inactive: all other assays above

CCOP(=S)(OCC)SCSCC
inactive: [1] | [2] | [3] | [7]
active: [4] 35.4 µM | [6] 27.4 µM

CCNc1nc(Cl)nc(NC(C)(C)C)n1
active: [6] 1.54 µM
not listed: [5] | [8] | [9]
inactive: all other assays above

CCCCOCC1CO1 (stereo unspecified)
not listed: [6] | [10]
inactive: all other assays above

ClC(Cl)c1ccccc1
not listed: [6] | [10]
inactive: all other assays above

NC(=O)C(F)(F)C(F)(F)F
not listed: [5]
inactive: all other assays above

CCOC(=O)c1ccccc1N
inactive: [1] | [2] | [3] | [4] | [6] | [7]

CCCCC(CC)COC(=O)c1c(Br)c(Br)c(Br)c(Br)c1C(=O)OCC(CC)CCCC (stereo unspecified)
inactive: [1] | [2] | [3] | [4] | [6] | [7]

O=C(O)C=CC(F)(C(F)(F)F)C(F)(F)F
not listed: [5] | [8]
inactive: all other assays above

Cc1ccc2c(c1N)C(=O)c1ccccc1C2=O
active: [6] 4.04 µM
not listed: [4] | [10]
inactive: all other assays above

Oc1ccc(I)cc1
active: [6] 19.7 µM
not listed: [5] | [9] | [10]
inactive: all other assays above

Cc1ccc([N+](=O)[O-])cc1C
not listed: [5] | [9] | [10]
inactive: all other assays above

CC(=O)CCc1ccc2c(c1)OCO2
inactive: [1] | [2] | [3] | [5] | [6] | [7]
